For 20 molecules, cell viability and kynurenine production results are on record in the supplement of paper PMC13094657.

Where a name gives a salt, the structure may show the parent alone. ± gives the standard deviation of the averaged measurements.

The test system of assay [1] is MDA-MB-231. In words: cell viability relative to vehicle unstimulated control (fraction); higher = more viable cells. To be noted: pre-treatment time: 18 h then 24 h IFNg/TNF.
Assay [2] deals with MDA-MB-231. In words: kynurenine production, fold change vs DMSO IFNg/TNF control; higher = more kynurenine produced (less inhibition). The conditions noted are these: pre-treatment time: 18 h then 24 h IFNg/TNF. The gist of the method:
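MDA-MB-231 cells (7 × 10^4/well, 96-well plates, seeded 24 h earlier) were pre-treated 18 h with each natural product in 0.1% DMSO, then stimulated 24 h with IFNγ (1 U/ml) and TNF (6.25 ng/ml) at 37°C. Supernatant kynurenine was read at 492 nm after trichloroacetic acid and p-dimethylaminobenzaldehyde treatment, against 0–100 μM standards. Kynurenine production is the fold change over cytokine-stimulated vehicle wells on the same plate, averaged over duplicate plates in the first screening round.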
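For cell viability relative to vehicle unstimulated control in this document: viability of the cells left after supernatant collection, read with Deep Blue dye added for 4 h, as absorbance at 570 nm minus 600 nm.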

Turning to `CN[C@H]1CCc2cc(OC)c(OC)c(OC)c2-c2ccc(OC)c(=O)cc21` [Demecolcine (colcemid)] (compound dose: 10 uM), the cell viability in assay [1] stood at 0.847 ± 0.13. Moreover, the kynurenine production in assay [2] came out at 0.486 ± 0.099.
For `CC(C)c1ccc2c(c1O)CC[C@H]1C3=C(CC[C@]21C)C(=O)OC3` [Triptophenolide] (compound dose: 10 uM), in that order: 0.9594 ± 0.0068 and 0.815 ± 0.17.
For `CC(=O)O[C@@H]1[C@H]2[C@@H](OC(=O)Cc3ccccc3)[C@@H](C)C[C@]2(OC(C)=O)C(=O)/C(C)=C/[C@@H]2[C@H](CC[C@]13CO3)C2(C)C` [Euphorbia factor L1] (compound dose: 10 uM), in that order: 1.12 and 1.07 ± 0.11.
In the case of `C[C@@H]1C(=O)O[C@H]2[C@H](O)[C@@]34O[C@@H]5OC(=O)[C@H](O)[C@@]56[C@H](C(C)(C)C)[C@H](O)C(OC3=O)[C@]64[C@@]12O` (stereo not given in full) [Ginkgolide C] (compound dose: 10 uM), the cell viability in assay [1] was found to be 0.9704 ± 0.0066. Further, the kynurenine production in assay [2] came to 0.947 ± 0.088.
For the molecule `C=C1CC[C@H]2[C@@H](/C=C(\C)C(=O)[C@@]3(OC(C)=O)C[C@H](C)[C@H](OC(=O)Cc4ccccc4)[C@@H]3[C@H]1OC(C)=O)C2(C)C` [Deoxy euphorbia factor L1] (compound dose: 10 uM), the cell viability in assay [1] was found to be 1.07 ± 0.074. Also, in assay [2], the kynurenine production is 0.9513 ± 0.0042.
Consider `CC1=C[C@@H]2C(=O)[C@]3(C=C(C)[C@H](O)[C@@]3(O)[C@@H]1O)[C@H](C)C[C@@H]1[C@H]2C1(C)C` [20-Deoxyingenol] (compound dose: 10 uM), for which, in assay [1], the cell viability stood at 0.975 ± 0.11. Besides, the kynurenine production in assay [2] was 0.703 ± 0.12.
Regarding `COc1ccc(CC2c3cc(OC)c(OC)cc3CCN2C)cc1OC` (stereo not given) [Laudanosine] (compound dose: 10 uM), the cell viability in assay [1] is 1.02 ± 0.043. Moreover, the kynurenine production in assay [2] stood at 0.52 ± 0.037.
On to `COc1cc2c3c(c1OC)-c1ccccc1C[C@H]3N(C)CC2` [Nuciferine] (compound dose: 10 uM), for which the cell viability in assay [1] amounted to 1.05 ± 0.051. The kynurenine production in assay [2] stood at 1.1 ± 0.08.
As for `CC1=C[C@]23C(=O)[C@@H](C=C(CO)[C@@H](O)[C@]2(O)[C@H]1O)[C@H]1[C@@H](C[C@H]3C)C1(C)C` [Ingenol] (compound dose: 10 uM), the cell viability in assay [1] was 0.906 ± 0.051. The kynurenine production in assay [2] is 0.846 ± 0.12.
For the molecule `CC(C)=CCC[C@H](C(=O)O)[C@H]1CC[C@]2(C)C3=C(CC[C@@]12C)[C@@]1(C)CCC(=O)C(C)(C)[C@H]1CC3` [β-Elemonic acid] (compound dose: 10 uM), the cell viability in assay [1] stood at 1.03 ± 0.034. Also, the kynurenine production in assay [2] is 1.161 ± 0.0012.
Regarding `COc1cc2c3cc1Oc1cc(ccc1O)C[C@@H]1c4c(cc(OC)c(O)c4Oc4ccc(cc4)C[C@H]3N(C)CC2)CCN1C` [Curine] (compound dose: 10 uM), the cell viability in assay [1] came to 0.654 ± 0.038. Further, the kynurenine production in assay [2] turned out to be 0.389 ± 0.026.
In the case of `CC(C)[C@]12CC(=O)[C@H](C)[C@H]1C2` [α-Thujone] (compound dose: 10 uM), the cell viability in assay [1] worked out at 1.05 ± 0.058. For the same molecule, the kynurenine production in assay [2] came out at 0.947 ± 0.21.
For `COc1cc2c(c(OC)c1OC)-c1ccc(OC)c(=O)cc1[C@@H](NC(C)=O)CC2` [Colchicine] (compound dose: 10 uM), in that order: 0.802 ± 0.097 and 0.234 ± 0.046.
`CO[C@H]1CCN2[C@@H]3C=CC4=CC(=O)O[C@]4(C3)[C@@H]2C1` [Securitinine] (compound dose: 10 uM): the cell viability in assay [1] was 0.983 ± 0.035. For the same molecule, the kynurenine production in assay [2] came to 0.734 ± 0.084.
Turning to `COc1cc([C@@H]2c3cc4c(cc3C[C@H]3COC(=O)[C@@H]32)OCO4)cc(OC)c1OC` [4-deoxypodophyllotoxin] (compound dose: 10 uM), the cell viability in assay [1] was 0.814 ± 0.042. Further, the kynurenine production in assay [2] was 0.623 ± 0.19.
`C=C1[C@H](OC(=O)c2ccccc2)C[C@H]2[C@@H](/C=C(\C)C(=O)[C@@]3(OC(C)=O)C[C@H](C)[C@H](OC(=O)c4ccccc4)[C@@H]3[C@H]1OC(C)=O)C2(C)C` [Euphorbia factor L2] (compound dose: 10 uM): the cell viability in assay [1] was 1.07 ± 0.015. Besides, the kynurenine production in assay [2] was 0.384 ± 0.048.
The corresponding values for `CN1[C@@H]2C[C@@H](OC(=O)[C@H](CO)c3ccccc3)C[C@H]1[C@@H]1O[C@@H]12` [Scopolamine hydrobromide] (compound dose: 10 uM) are 0.983 ± 0.025 and 0.811 ± 0.067.
Regarding `CC1=C[C@H]2[C@@]3(O)[C@H](C)[C@@H](O)[C@]4(O)[C@H]([C@@H]3C=C(CO)C[C@]2(O)C1=O)C4(C)C` [Phorbol] (compound dose: 10 uM), the cell viability in assay [1] turned out to be 1.02 ± 0.074. The kynurenine production in assay [2] was found to be 0.894 ± 0.041.
Regarding `C[C@@]1(C(=O)O)CC[C@]2(C)CC[C@]3(C)C4=CC(=O)c5c(cc(O)c(O)c5C=O)[C@]4(C)CC[C@@]3(C)[C@@H]2C1` [Demethylzeylasteral] (compound dose: 10 uM), in assay [1], the cell viability was 0.786 ± 0.1. Also, the kynurenine production in assay [2] turned out to be 0.294 ± 0.022.
`CC(=O)OC(C)(C)/C=C/C(=O)[C@](C)(O)[C@H]1[C@H](O)C[C@@]2(C)[C@@H]3CC=C4[C@@H](C=C(O)C(=O)C4(C)C)[C@]3(C)C(=O)C[C@]12C` [Cucurbitacin E] (compound dose: 10 uM): the cell viability in assay [1] worked out at 0.52 ± 0.0012. Further, the kynurenine production in assay [2] worked out at 0.19 ± 0.034.
